# Results published in ChEMBL document CHEMBL1157539, “Thousands of chemical starting points for antimalarial lead identification” (Nature, 2010).
# Tested on: Plasmodium falciparum
# Assay: GSK_TCMDC: Inhibition of Plasmodium falciparum 3D7 in whole red blood cells, using parasite LDH activity as an index of growth. Test compounds present at 2uM
# Assay type: functional
row,SMILES,Inhibition [%]
1,Cc1cc2nc(-c3ccc(/C=C/C(=O)NCCc4ccccc4)cc3)[nH]c2cc1C,98
2,CN1CC[C@@H](Oc2cc(Nc3nc(-c4ccc(C#N)cc4)cs3)ccc2Cl)C1.Cl,99
3,COc1ccc2nccc([C@@H](O)CN3CCC(NCc4cnc5snnc5c4)C(F)C3)c2c1.Cl (some centres undefined),83
4,CC1CCC(NC(=O)c2nn(-c3ccc(Cl)cc3)c(=O)c3ccccc23)CC1 (centres undefined),91

# Tested on: Plasmodium falciparum
# Assay: GSK_TCMDC: Inhibition of Plasmodium falciparum Dd2 in whole red blood cells, using parasite LDH activity as an index of growth. Test compounds present at 2uM
# Assay type: functional
row,SMILES,Inhibition [%]
1,CC1c2cccc(O)c2CCN1CCc1ccc(Cl)c(Cl)c1.Cl (centres undefined),99
2,c1ccc(CN2CCc3cc4nccc(N5CCNCC5)c4cc32)cc1,99
3,COc1cc2nc(N3CCC(CNC(=O)c4ccc(-c5ccc(C(F)(F)F)cc5)cc4)CC3)nc(N)c2cc1OC,100
4,COc1ccc(C2(CNCC(O)c3cccc([N+](=O)[O-])c3)CCCCC2)cc1OC.Cl (centres undefined),85
5,COc1ccc(Nc2nc(=Nc3ccccc3)nc(NN=Cc3cc(Cl)ccc3O)[nH]2)cc1,10
6,CCn1c(-c2nonc2N)nc2c(-c3cccc(NC(=O)Nc4cccc(Cl)c4)c3)ncc(OCCCN)c21.O=C(O)C(F)(F)F,78
7,CCCCCC(C)C(C)c1cc(O)c2c(c1)OC(C)(C)CC2(O)c1ccccn1 (centres undefined),3
8,Cl.NOCCCOc1ccc(Cl)cc1,0
9,COc1ccc(Nc2nccc(-c3ccc(NC(=O)c4cc5cc(F)ccc5[nH]4)cc3)n2)cc1,26
10,CC(Oc1cccc(Cl)c1)C(=O)N1CCc2ccccc21 (centres undefined),77
11,CCOc1cc(C(=O)NC2CCN(Cc3ccccc3)C2)ccc1-c1nc2cc(Cl)ccc2[nH]1 (centres undefined),60
12,CC(C)(C)c1cc(C(=O)Nc2ccc(C(=N)N)cc2)c(O)c(C(C)(C)C)c1.O=C(O)C(F)(F)F,88
13,COc1ccc(CCNCCCCCCNCCCc2ccc(Cl)cc2)cc1OC.Cl,2
14,CN1CCN(CCCNCc2cccc(Nc3nccc(Nc4ccc(Oc5ccccc5)cc4)n3)c2)CC1,80
15,O=C(CCCCCNC(=O)c1ccc(O)c(-c2ccc(Cl)c(Cl)c2)c1)NC1CCCCCC1,3
16,COc1cc(OCCCN(C)Cc2ccc(OC)c(OC)c2)ccc1NC(=O)c1cccc2c(O)c3cccc(F)c3nc12,62
17,COc1ccc(-c2ccc(CN(C)C3CCC(NC(=O)c4cc5ccccc5[nH]4)CC3)cc2)cn1 (centres undefined),2
18,C[C@@H](NC(=O)NC(CCN1CCC2(CC1)CN(S(C)(=O)=O)c1ccccc12)c1ccc(Cl)c(Cl)c1)c1ccccc1 (some centres undefined),88
19,CCN(CC)CCN(Cc1ccc(-c2ccc(Cl)s2)cc1)C(=O)Cn1c(CCc2cccc(F)c2F)nc(=O)c2ccccc21.O=C(O)C(O)C(O)C(=O)O,27
20,Cc1cc(NCCC(=O)NCc2cccc(F)c2)nc(Nc2ccccc2)n1.O=C(O)C(F)(F)F,15

row,SMILES,Inhibition [%]
1,CC(=O)Nc1ncc(C(=O)Nc2ccc(-c3cccc(-c4nc5cc(C(F)(F)F)ccc5[nH]4)c3)cc2)s1,92
2,CC(=O)Nc1cccc(NC(=O)CSc2ccc(-c3nc4ccccc4[nH]3)cn2)c1,73
3,O=C(O)C(F)(F)F.O=c1ccc2ccc(F)c3c2n1CC3CN1CCC(NCc2ccc(-c3cccc(Cl)c3)nc2)CC1 (centres undefined),33
4,CSc1ccc(CN2CCC(NC(=O)c3ccc(-c4cccc(C(F)(F)F)c4)s3)CC2)cc1.O=C(O)C(F)(F)F,9
5,c1ccc(OCCOc2ccc(Nc3ccnc4cc5ccccc5cc34)cc2)cc1,96
6,NC1CCCN(Cc2ccc(-c3cccc(-c4nc5ccccc5[nH]4)c3)cc2)C1.O=C(O)C(F)(F)F (centres undefined),26
7,O=C(Cn1c(SCc2cccc(F)c2F)cc(=O)c2ccccc21)N(CCc1c[nH]cn1)Cc1ccc(-c2ccc(C(F)(F)F)cc2)cc1,72
8,COc1ccc(Nc2nccc(N3CCC(NS(=O)(=O)c4ccc(NC(C)=O)cc4)C3)n2)cc1 (centres undefined),16
9,Cc1cccc(Nc2nccc(NCC(O)c3cccc(C(F)(F)F)c3)n2)c1 (centres undefined),94
10,CCOc1cc(C(=O)N[C@@H](Cc2ccccc2)[C@H](O)CNCc2cc(OC)cc(OC)c2)cc(N2CCCS2(=O)=O)c1.Cl,66
11,CN1CCN(c2cc3c(cc2Cl)CCN3C(=O)Cc2ccc(Cl)c(NC(=O)Nc3cccc(C#N)c3)c2)CC1,40
12,COc1cc(CCOc2c(C)nc(N)nc2N)cc(OC)c1OC.Cl,0
13,Cc1cccc(CNc2nc(C)cc(N[C@@H](CC(C)C)C(=O)NCCOc3ccccc3)n2)c1.O=C(O)C(F)(F)F,35
14,Cc1cc(-c2ccc3c(c2)CCN(CCC2CCC(NC(=O)/C=C/c4ccccc4F)CC2)CC3)on1.Cl (centres undefined),13
15,CC(C)(CN)c1nc(-c2ccc(Br)c(O)c2)c(-c2ccncc2)[nH]1.Cl,97
16,S=C(NCCN1CCOCC1)Nc1ccccc1,1
17,Cc1cc2nc(-c3ccc(/C=C/C(=O)NCCc4ccccc4)cc3)[nH]c2cc1C,13
18,CN1CC[C@@H](Oc2cc(Nc3nc(-c4ccc(C#N)cc4)cs3)ccc2Cl)C1.Cl,24
19,COc1ccc2nccc([C@@H](O)CN3CCC(NCc4cnc5snnc5c4)C(F)C3)c2c1.Cl (some centres undefined),88
20,CC1CCC(NC(=O)c2nn(-c3ccc(Cl)cc3)c(=O)c3ccccc23)CC1 (centres undefined),67
